High-throughput results deposited in PubChem BioAssay by The Scripps Research Institute Molecular Screening Center.
In the library only some 3.2% were active in any assay of this set; here they are far more common.
rCAG RNA binder = r(CAG) repeat RNA binding; AID 651821; TO-PRO-1 dye displacement fluorescence; inhibition, % at 3 µM; 370,000 tested, 1.3% active;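 active means inhibition above the plate cutoff, the mean of all test compounds on that plate plus 3 SD, cut at about 35% in these data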;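 further: 0% = DMSO alone and 100% = 100 µM mitoxantrone as full dye displacement; higher means more dye released from RNA so lower well fluorescence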
PG9 binder = small molecules binding HIV-1 gp120 antibody PG9 | 360,000 tested, 0.43% active | inhibition, % at 6.7 µM | TR-FRET gp120-PG9 antibody binding | AID 624416; in the data active means inhibition above about 8.5%
sPLA2-III inh = Blocks human group III sPLA2 activity. Q9NZ20. QFRET BODIPY PC-A2 liposome hydrolysis, fluorescence. inhibition, % at 12.2 µM. 370,000 tested, 0.56% active;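 active means inhibition above mean plus 3 SD of compounds lying within the high and low control bounds, cut at about 19% in these data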;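 further: 0% = median of test compound wells and 100% = no enzyme DMSO wells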
Target sequence (Q9NZ20 whole entry, looked up): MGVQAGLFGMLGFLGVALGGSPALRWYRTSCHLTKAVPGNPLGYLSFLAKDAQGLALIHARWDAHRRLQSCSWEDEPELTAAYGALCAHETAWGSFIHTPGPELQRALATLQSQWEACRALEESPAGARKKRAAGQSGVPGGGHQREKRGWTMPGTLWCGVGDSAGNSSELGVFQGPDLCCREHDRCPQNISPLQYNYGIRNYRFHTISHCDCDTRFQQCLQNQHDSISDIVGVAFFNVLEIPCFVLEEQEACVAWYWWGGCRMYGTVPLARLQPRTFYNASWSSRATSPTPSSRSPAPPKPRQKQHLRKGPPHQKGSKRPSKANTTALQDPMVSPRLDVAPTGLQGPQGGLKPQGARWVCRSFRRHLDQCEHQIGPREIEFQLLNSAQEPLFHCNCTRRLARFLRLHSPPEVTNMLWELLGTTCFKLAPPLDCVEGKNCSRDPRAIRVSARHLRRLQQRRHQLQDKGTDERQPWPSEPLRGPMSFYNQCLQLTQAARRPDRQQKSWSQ
MsrA act = activators of bovine methionine sulfoxide reductase A. purified bovine MsrA, absorbance read-out. activation, % at 10.6 µM. 360,000 tested, 0.3% active; in the data active means activation above about 7.5%;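 further: 0% = vehicle and 100% = reference activator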
MsrA inhibitor = inhibits bovine methionine sulfoxide reductase A; purified bovine MsrA, absorbance read-out; inhibition, % at 15.5 µM; 360,000 tested, 0.75% active; AID 651718; in the data active means inhibition above about 4.5%;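 further: 0% = vehicle wells with enzyme and 100% = reference inhibitor wells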
rCAG binder conf = r(CAG) RNA repeat binding, confirmation. shares compounds with rCAG RNA binder. TO-PRO-1 dye displacement fluorescence. inhibition, % at 3 µM. 4,300 tested, 70% active. AID 652065;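 active means inhibition above a per-plate cutoff, the mean inhibition of sample wells plus 3 SD, cut at about 35% in these data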;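 further: loss of TO-PRO-1 fluorescence as compound displaces dye from 1x1 AA loop RNA; 0% = DMSO only wells and 100% = 100 µM mitoxantrone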
DNA CAG counter = counter-screen for rCAG RNA binders: DNA CAG dye complex inhibitors. d(CAG) DNA oligo TO-PRO-1 dye displacement, fluorescence. inhibition, % at 3 µM. 4,300 tested, 94% active. shares compounds with rCAG RNA binder. AID 652068;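 active means inhibition above its plate's cutoff, the mean test-well inhibition plus 3 SD, cut at about 4.8% in these data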;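 further: 0% = DNA dye mix with DMSO and 100% = 100 µM mitoxantrone; hits displace the dye from DNA and so lower well fluorescence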
DNA CAG DR = counter-screen for rCAG binders: inhibitors of DNA CAG TO-PRO-1 complex; shares compounds with rCAG RNA binder; DNA CAG/GTC duplex TO-PRO-1 dye displacement fluorescence; IC50, µM; 250 tested, 20% active; AID 686960; in the data active means IC50 below about 10 µM
The depositor's hits bear a star; i = inactive; · = no result given.

SMILES	rCAG RNA binder	PG9 binder	sPLA2-III inh	MsrA act	MsrA inhibitor	rCAG binder conf	DNA CAG counter	others
COc1ccc(CCn2c(O)cc3nn(-c4nc5ccccc5s4)c(=O)c-3c2C)cc1	66.9*	-4.0	7.8	-3.1	1.3	84.0*	50.9*
CC(=O)Nc1ccc(-c2csc(N/N=C(/C)c3ccccc3)n2)cc1	19.5	1.8	6.0	-1.7	1.7	·	·
C[n+]1ccccc1/C=C/c1ccc(F)c(F)c1	-4.6	-2.9	1.5	-1.7	4.0	·	·
On1onc2c3cc(-c4ccccc4)nc3ccc21	41.0*	-1.3	-37.6	-9.8	0.0	11.5	5.0*
CCOC(=O)c1cccc(NC(=O)CN(C)S(=O)(=O)c2cc(OC)ccc2OC)c1	2.2	·	-5.7	·	·	·	·
COc1cc(/C=C2\C(=N)N3N=C(S(C)(=O)=O)SC3=NC2=O)ccc1OCCOc1ccccc1C	39.5*	0.9	-11.6	-2.2	2.0	91.2*	76.0*
Cc1n[nH]c(=O)nc1NCc1ccccc1Cl	3.1	0.9	9.9	-2.4	-1.1	·	·
CC(C)C(=O)N1CCCC1(C)C(=O)Nc1cccc(Oc2ccccc2)c1 (stereo not given)	-2.3	-3.6	-3.8	-1.9	0.4	·	·
COc1cc(/C=C2\C(=N)N3N=C(S(C)(=O)=O)SC3=NC2=O)ccc1OC(=O)c1ccco1	43.4*	-2.2	-1.5	-4.0	2.0	80.1*	48.4*
CCc1ccc(-c2csc3ncn(Cc4ccc(C(=O)O)cc4)c(=O)c23)cc1	34.8*	0.1	-13.7	-0.8	-1.5	29.2	7.7*
O=C(O)CC(NC(=O)c1sc2ccccc2c1Cl)c1ccc(OC2CCCC2)cc1 (stereo not given)	58.5*	7.0	-25.4	-3.3	-0.1	72.8*	25.1*	DNA CAG DR=i
COC(=O)[C@]12C[C@H](CC(=O)NCCCN3CCCC3=O)C(=O)N(Cc3ccco3)C1=C[C@H](COCc1ccccc1)O[C@@H]2C	7.1	·	-0.1	·	·	·	·
CC1=C(C(=O)N2CCOCC2)CC(CC(=O)NCCc2ccccn2)C(=O)N1Cc1ccccc1 (stereo not given)	-0.7	-1.1	2.1	-1.9	-0.1	·	·
COCC(=O)Nc1ccc2c(c1)C(=O)N(C)[C@@H]1CC[C@@H](CC(=O)OC)O[C@H]1CO2	1.5	·	6.2	·	·	·	·
CCOC(=O)c1sc(N/N=C/c2cc(Br)c(O)c(OC)c2)nc1C	47.5*	-1.5	-1.6	-3.2	0.6	37.8*	16.6*
O=S1(=O)C=CCN1Cc1cn(Cc2ccccc2)nn1	0.2	·	-1.6	·	·	·	·
Cc1cccc2sc(NC(=O)c3ccc(NS(=O)(=O)c4cccs4)cc3)nc12	80.3*	0.8	-84.2	-5.4	3.6	75.7*	40.5*
O=C(N/N=C/c1ccc(F)cc1)c1cc(-c2ccco2)nc2ccccc12	45.0*	-0.7	-1.6	-10.1	1.1	47.1*	30.3*
Cc1cc(N)n(-c2ccc(C)c(C)c2)n1	-2.3	-0.2	4.6	-8.9	-1.2	·	·
COc1ccc(/C=C(/NC(=O)c2ccccc2OC)C(=O)Nc2ccc(C(=O)O)cc2)cc1	6.8	-3.1	-3.6	-6.4	2.5	·	·
CCn1c(COc2cccc(C)c2)nnc1SCC(=O)CC(=O)Nc1ccccc1OC	36.9*	-0.2	-24.9	-11.6	0.0	10.6	4.6*
O=C1C=CC(=O)c2c(O)c(N3CCN(CCOCCO)CC3)c(Br)c(O)c21	53.0*	2.6	-17.5	2.7	0.2	68.2*	36.0*
Cc1ccc(NS(=O)(=O)c2ccc(Cl)c(NC(=S)NC(=O)C3CCCCC3)c2)cc1Cl	44.9*	-0.2	-68.0	-5.5	3.7	41.2*	17.0*
CCCCCCCC(=O)Nc1ccc(S(=O)(=O)Nc2nccs2)cc1	54.9*	-2.0	-43.4	-2.2	-0.2	41.0*	18.4*
COC(=O)C1CN(Cc2ccc(C)cc2)CCS(=O)(=O)N1Cc1cn(Cc2ccc(Cl)cc2)nn1 (stereo not given)	2.5	·	-14.5	·	·	·	·
SMILES	rCAG RNA binder	PG9 binder	sPLA2-III inh	MsrA act	MsrA inhibitor	rCAG binder conf	DNA CAG counter	others
C[C@H]1C2CC(OC(=O)Nc3cccc(Cl)c3)C(C2)[C@H]2CCCCN21 (stereo not given in full)	4.5	·	14.1	·	·	·	·
Cc1nn(-c2cccc(C(F)(F)F)c2)c(Cl)c1/C=N/Nc1cccc(C(=O)O)c1	44.0*	-1.4	-5.5	-8.6	0.4	57.2*	19.2*
COc1ccc(NC(=O)c2cnn(-c3ccccc3)c2C)cc1	0.2	-0.9	6.3	-2.3	0.3	·	·
O=C(Nc1nccs1)c1cc(-c2ccco2)nc2ccccc12	37.7*	-3.1	-0.5	-4.6	1.1	25.2	17.3*
COc1cc(C2CC(=O)N3CN(Cc4ccco4)CSC3=C2C#N)ccc1OCc1ccccc1 (stereo not given)	41.7*	0.1	-14.4	-0.7	0.4	20.5	9.8*
O=C(NCCc1ccccc1)OCc1cn(Cc2ccccc2F)nn1	0.9	·	6.7	·	·	·	·
O=[N+]([O-])c1ccc(Cl)c(S(=O)(=O)Nc2cccc(-c3ccc(N4CCCC4)nn3)c2)c1	47.1*	-1.4	-22.9	-2.6	3.1	51.6*	18.4*
C=CCn1c(SCc2c(C)noc2C)nc2cc(C(=O)O)ccc2c1=O	12.7	-4.5	0.1	-6.4	-0.2	·	·
FC(F)(F)c1ccccc1/C=N/n1c(COc2ccccc2)n[nH]c1=S	44.5*	1.8	-11.4	3.5	-0.1	27.9	5.5*
CCOC(=O)c1sc(N)c(C(=O)OCC)c1C	-2.5	-2.5	-4.2	-3.2	0.9	·	·
O=C(O)c1ccc(COc2ccccc2/C=C2\NC(=O)N(Cc3ccc(F)cc3)C2=O)cc1	8.8	-1.7	-6.9	-9.3	1.4	·	·
Cc1c(OC(C(=O)O)c2ccccc2)ccc2c1oc(=O)c1ccccc12 (stereo not given)	36.1*	-0.5	-2.9	-2.7	2.4	48.1*	13.7*
O=C(Cc1cccc2ccccc12)Nc1cc(Cl)ccc1C(=O)O	45.8*	0.1	-36.5	-7.0	0.1	35.5*	8.1*
COc1cccc(NC(=O)Nc2nc3ncccn3c2-c2ccc(C)cc2)c1	2.2	·	-5.8	·	·	·	·
Cc1nc2c(C(=O)NCCc3ccccc3)c[nH]n2c(=O)c1Cl	63.8*	-0.9	-36.4	1.3	0.6	54.1*	12.8*
C[C@@H]1C[C@H]2[C@@H](Cc3ccccc3)C(=O)N3[C@H](c4ccccc4)[C@H](C)C[C@H]3[C@@H](Cc3ccccc3)C(=O)N2[C@@H]1c1ccccc1	5.9	·	1.9	·	·	·	·
O=S1(=O)CC2c3ccc(F)cc3CN2CN1Cc1ccc(F)cc1 (stereo not given)	1.4	·	-1.6	·	·	·	·
O=C(O)Cc1sc(Nc2ccc(Cl)cc2)nc1-c1cccs1	57.8*	-0.3	13.3	·	0.3	53.8*	29.3*	DNA CAG DR=5.96*
O=C(CNC(=O)c1ccccc1)NCC(=O)OCC(=O)c1ccc(F)cc1	-4.1	-0.4	3.0	-3.5	-1.6	·	·
CCCCNC(=O)C[C@@H]1C[C@@]2(C(=O)OC)CCCCC=C2N(Cc2ccc(Cl)cc2Cl)C1=O	1.8	-3.1	-6.3	-3.0	0.9	·	·
Clc1ccccc1CN1CCSCC1	5.6	-1.1	3.1	-0.1	-0.2	·	·
